# Compound activity deposited in PubChem BioAssay by National Center for Advancing Translational Sciences (NCATS).
# SW480 rerep: A quantitative high throughput screen for small molecules that induce DNA re-replication in SW480 colon adenocarcinoma cells | 340,000 tested, 1.8% active | AID 624297, 2012 | SW480 DNA re-replication, Hoechst DNA content imaging, 48 h | Potency, µM (top dose mostly 46.1 µM), inactives show at the highest dose re-replication activation, actives largely listed as activators; also: % of control where 0% means no effect; nearly all actives have a fitted effect of over 55% in size
#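 Quantitative HTS format with DMSO vehicle controls; 48 hr drug incubation at 37 C, then 40 min Hoechst staining and scanning imager measurement at 405 nm excitation.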
# ELG1 DNA repair: qHTS screen for small molecules that inhibit ELG1-dependent DNA repair in human embryonic kidney (HEK293T) cells expressing luciferase-tagged ELG1; HEK293T ELG1-luciferase reporter, luminescence, 16 h; DNA damage induced by 5-fluorouridine; Potency, µM (titrated, usually from 46.1 µM), inactives show at the top dose activity change, negative = inhibition, usual class: inhibitors; 330,000 tested, 2.3% active; also: % is scaled to controls: 0 for no effect and ±100 for the full control effect; nearly all actives have a fitted effect of over 55% in size
#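 5-Fluorouridine DNA damage + compound/DMSO, 2,000 cells/well, 16 h, 37 °C/5% CO2. ONE-Glo, 30 min RT, luminescence. Readout = decrease in reporter signal.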
# KB-V1 MDR tox: qHTS assay for MDR1-selective chemotherapeutics: Primary screen using the drug-selected MDR subline cells KB-V1; 400,000 tested, 3.4% active; Potency, µM (highest dose often 46.1 µM), actives largely listed as cytotoxic; KB-V1 MDR cells viability, CellTiter-Glo, 72 h; also: % is scaled to controls: 0 for no effect and ±100 for the full control effect; nearly all actives have a fitted effect of over 60% in size
#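 Readout: CellTiter-Glo luminescence, 10 min after addition. Cells: KB-V1 MDR subline, 72 h at 37 degrees C with compound. Analysis: corrected, normalized data fitted to concentration-effect curves.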
# MCF10A rerep: A quantitative high throughput screen for small molecules that induce DNA re-replication in MCF 10a normal breast cells. MCF 10A DNA re-replication, Hoechst nuclear intensity, 48 h. Potency, µM (top dose mostly 46.1 µM), without a hit: at the top dose activity, positive = re-replication, most hits filed as activators. 350,000 tested, 2.9% active. AID 624296, 2012; also: % of control where 0% means no effect; nearly all actives have a fitted effect of over 50% in size
# KB-3-1 tox: qHTS assay for MDR1-selective chemotherapeutics: Primary screen using the parental adenocarcinoma cell KB-3-1. Potency, µM (doses to about 46.1 µM), usual class: cytotoxic. AID 1347075, 2019. 400,000 tested, 1.4% active. KB-3-1 viability, CellTiter-Glo ATP luminescence, 72 h; also: % is scaled to controls: 0 for no effect and ±100 for the full control effect; nearly all actives have a fitted effect of over 60% in size
#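 Cytotoxicity in the drug-sensitive parental line KB-3-1 was scored as loss of CellTiter-Glo luminescence following 72 h incubation with compound. Values come from curve fitting of normalized concentration-response data.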
# * = called active by the depositor; i = inactive; u = inconclusive; x = not tested or not shown. Only some compounds are listed: those with a hit (about 8.1% of all), similar ones and a draw of the others. Calls follow the shape of the dose curve; as a rule, active = well fitted curve in the direction sought with a large enough effect; inconclusive = small, poorly fitted or top-dose-only effect, or another doubt; inactive = no such curve, though single readings can be large; an effect the other way counts as inactive or inconclusive. Potency is read from the fitted curve at half-maximal effect.
SMILES,SW480 rerep,ELG1 DNA repair,KB-V1 MDR tox,MCF10A rerep,KB-3-1 tox
Cc1ccc(C)n1-c1sccc1C(=O)O,-3%,-5%,i,-2%,i
CC(=O)N1CC(=O)N=C1SCC(=O)Nc1nc(-c2ccccc2)c(-c2ccccc2)s1,2%,-13%,i,21µM*,i
Cc1ccc(N(C)S(=O)(=O)c2ccc3c(c2)C(C)(C)C(=O)N3C)cc1C,x,x,u,x,i
Cc1ccnc(NC(=O)c2ccccc2NC(=O)c2ccc(Cl)cc2Cl)c1,4.6µM*,-9%,3.3µM*,6.5µM*,5.8µM*
CCOC(=O)C(=CNc1cc(C)nn1-c1ccc(Cl)cc1)C(=O)OCC,-2%,u,i,u,i
O=C(N/N=C\c1ccc(O)c([N+](=O)[O-])c1)c1ccccc1-n1cccc1,3%,2%,16µM*,1%,i
CN(C)CCNc1nccc(N2CCN(C)CC2)n1,x,x,i,x,u
CCCN1C(=O)C(O)(C2COC(C)(C)CC2=O)c2ccccc21 (stereo unspecified),u,-13%,i,-5%,i
CC1(C)CC2CC(C)(CN2C(=O)c2cc(-c3ccc(O)cc3)on2)C1 (stereo unspecified),2%,-5%,i,u,i
O=C(/C=C/c1ccc([N+](=O)[O-])s1)N1CCN(c2ccccc2)CC1,27%,0%,i,u,i
Oc1c(C(c2ccc(Cl)cc2Cl)N2CCN(Cc3ccccc3)CC2)sc2nc(-c3ccco3)nn12 (stereo unspecified),x,x,i,x,i
CCOC(=O)/C(=N\Nc1ccccc1)S(=O)(=O)c1ccccc1,2%,u,i,20%,i
Cc1c(C)c2ccc(OC3CCCCC3=O)cc2oc1=O (stereo unspecified),-16%,u,i,14%,i
Cc1ccc(NC(=O)/C=C\C(=O)O)c([N+](=O)[O-])c1,-7%,21%,i,-5%,i
Cc1ccc(-c2nnn(CC(=O)N(Cc3ccccc3)C(C(=O)NC3CCCC3)c3ccncc3)n2)o1 (stereo unspecified),0%,-4%,21µM*,u,i
COc1ccccc1CNc1nc(=S)[nH]c2cc(OC)c(OC)cc12,3.3µM*,u,i,-3%,i
Cc1nn(-c2ccccc2)c(Cl)c1CN(C(=O)CCl)c1ccc(Cl)cc1,3.3µM*,u,21µM*,u,u
CC(C)OP(=O)(c1ccccc1)c1ccccc1,-4%,7%,i,6%,i
O=[N+]([O-])c1ccc(CN2CCCCCC2)s1,u,27%,u,13%,23µM*
Cc1nn(-c2cc(C(F)(F)F)ccc2Cl)c2nc(C(Cl)(Cl)Cl)[nH]c(=O)c12,7%,21µM*,i,u,i
CCc1c(C)nc2ncnn2c1Nc1ccc(C#N)c(Cl)c1,-8%,-4%,u,-3%,i
Cc1ccc(-c2c(C)n3c4c(=O)n(C)c(=O)n(C)c4nc3n2CCCO)cc1,x,x,6.5µM*,x,u
OCc1c[nH]c2ccccc12,0%,16%,i,u,i
C=CCN(C(=O)CN1CCCCC1)c1nc(-c2ccccc2)cs1,-6%,8%,i,u,i
O=C(c1ccc([N+](=O)[O-])o1)N1CCN(Cc2ccccc2)CC1,u,0%,i,21%,i
SMILES,SW480 rerep,ELG1 DNA repair,KB-V1 MDR tox,MCF10A rerep,KB-3-1 tox
Cc1ccc2c(c1)N(C(=O)NC1CCCCC1)C(C)(C)CC2C (stereo unspecified),u,u,i,9.2µM*,i
CN(C)c1ccc(CNS(=O)(=O)c2ccc3[nH]c4c(c3c2)CCCCC4)cc1,x,x,16µM*,x,u
COc1ccc(NC(=O)CN(C)C(=O)/C=C/c2ccc(S(=O)(=O)N3CCCCCC3)cc2)cc1,13%,u,21µM*,u,u
Cc1ccc(NC(=O)c2c([N+](=O)[O-])c(C(C)(C)C)nn2C)cc1,-4%,-13%,i,5%,i
OCCC1CN(CCCc2ccccc2)CCN1CCc1ccccc1 (stereo unspecified),-6%,u,i,21µM*,i
COc1cc(C(=O)Nc2ccc3oc(-c4ccccc4)nc3c2)cc(OC)c1OC,x,x,8.2µM*,x,i
COc1ccc(OC)c(C2CC(c3c(-c4ccccc4)c4cc(Cl)ccc4[nH]c3=O)=NN2S(C)(=O)=O)c1 (stereo unspecified),u,5.2µM*,i,7.3µM*,i
COC(=O)[C@]12CCCCC=C1N(Cc1ccc3c(c1)OCO3)C(=O)[C@H](CC(=O)NCc1cccc(C(F)(F)F)c1)C2,x,x,u,x,i
O=C1C(Cc2ccc(Br)cc2)SC(=Nc2ccccc2)N1c1ccccc1 (stereo unspecified),u,-11%,21µM*,u,u
CCOC(=O)c1cccc(NC(=O)C2CCCN(S(=O)(=O)c3cc(Br)cc4c3N(C(=O)CC)CC4)C2)c1 (stereo unspecified),x,x,i,x,i
COc1ccc(Nc2nc3c(C)cccc3cc2C#N)c(OC)c1,19%,15%,i,3%,i
O=C(C=Cc1ccccc1)c1cc(Br)ccc1O,u,x,i,u,i
CCCCN=C1NN=C(c2ccc3c(c2)OCCO3)CS1,u,u,i,12%,i
Cc1[nH]c2ccc(C(=O)NC3CCCC3)cc2c1C,2.6µM*,u,i,6%,i
CCc1ccc(NS(=O)(=O)c2ccc3[nH]cc(C(=O)N4CCCCC4)c(=O)c3c2)cc1,-5%,8%,i,11%,i
COc1ccccc1-n1c(SCC(=O)Nc2cc(C)on2)nc2c([nH]c3ccccc32)c1=O,-14%,-28%,u,u,u
CCCC(=O)NC1CCc2cc(OC)c(OC)c(OC)c2-c2ccc(OC)c(=O)cc21 (stereo unspecified),0.0046µM*,x,2.9µM*,u,0.13µM*
COc1ccc(CCNC(=O)c2ccc(-c3ccc([N+](=O)[O-])cc3Cl)o2)cc1OC,2%,18µM*,i,u,i
C=CCN(C(=O)C1CC(=O)N(C2CCCC2)C1)c1nc(-c2ccc(S(C)(=O)=O)cc2)cs1 (stereo unspecified),-9%,u,2.9µM*,18%,18µM*
CCCn1nc(C(=O)OCC(=O)Nc2ccc(C)cc2)c2ccccc2c1=O,-8%,-1%,i,6%,u
O=C1C=C(c2ccccc2)C[C@@H](c2ccc(Cl)cc2)C1,0%,-10%,i,u,i
BrC(/C=N/Nc1nc(N2CCOCC2)nc(N2CCOCC2)n1)=C/c1ccccc1,u,12µM*,i,u,u
